Results from PubChem BioAssay (NCATS).
Records with an inconclusive call do not appear. Unmarked numbers belong to inactive results. Activity calls are given as the source filed them. The call rests on the fitted dose curve; in most records, active means well fitted inhibition curve with a large enough effect; inconclusive means small, poorly fitted or top-dose-only effect; inactive means no such curve, though single readings can be large or run the other way.

test: Counterscreen qHTS for small molecule stabilizers of the endoplasmic reticulum resident proteome: GLuc-NoTag assay (AID 1508627); conditions: Gaussia luciferase NoTag secretion counterscreen, luminescence, thapsigargin 100 nM for final 4 h; series mostly up to 76.4 µM; activity change, negative = inhibition: at the top concentration;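 on activity change, negative = inhibition: 0% = thapsigargin alone and -100% = DMSO vehicle control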
From the text: Assay Provider: Brandon K. Harvey Ph.D.
National Institute on Drug Abuse, National Institutes of Health, Baltimore, MD
Endoplasmic reticulum (ER) dysregulation is associated with human pathologies including neurodegenerative, cardiovascular, muscular, and diabetic conditions. Maintenance of ER calcium is critical for functions of the ER and its depletion can lead to loss of ER resident proteins, in a process termed exodosis. Therapeutic compounds capable of attenuating the redistribution of ER proteins under pathological conditions may slow or stop disease progression. To identify such compounds, we performed a quantitative high-throughput screen (qHTS) using the SERCaMP assay, which monitors secretion of ER resident proteins triggered by calcium depletion.
SERCaMP was initially developed as a reporter of ER calcium homeostasis using a Gaussia luciferase with a modified signal peptide and carboxy-terminus (GLuc-SERCaMP), modifications that confer secretion of the reporter in response to ER calcium depletion (Henderson et al., 2014). The assay was used to screen 9,501 compounds, including a collection of drugs approved by the FDA (US), EMA (EU), NHI (Japan), and HC (Canada) regulatory agencies (Huang et al., 2011). Since the SERCaMP reporter reflects the exodosis phenomenon (Trychta et al., 2018a), compounds identified in the screen have the potential to prevent exodosis by different mechanisms such as stabilizing ER calcium or augmenting ERS retrieval.
1. Henderson, M.J., Wires, E.S., Trychta, K.A., Richie, C.T., and Harvey, B.K. (2014). SERCaMP: a carboxy-terminal protein modification that enables monitoring of ER calcium homeostasis. Mol Biol Cell 25, 2828-2839.
2. Huang, R., Southall, N., Wang, Y., Yasgar, A., Shinn, P., Jadhav, A., Nguyen, D.T., and Austin, C.P. (2011). The NCGC pharmaceutical collection: a comprehensive resource of clinically approved drugs enabling repurposing and chemical genomics. Sci Transl Med 3, 80ps16.
3. Trychta, K.A., Back, S., Henderson, M.J., and Harvey, B.K. (2018a). KDEL Receptors Are Differentially Regulated to Maintain the ER Proteome under Calcium Deficiency. Cell Rep 25, 1829-1840 e1826.
SEQUENCE No. (1, 2, 3, etc.); […] (e.g., Cells, Incubation, Reagent, etc.); VALUE and DESCRIPTION.
1; Reagent; 5 uL; 1000 SH-SY5Y cells per wells
3; Compound; 23 nL; Control inhibitor / compound library
5; Reagent; 100 nM; Thapsigargin
7; Reagent; 1 uL; 0.5x coelenterazine
8; Detection; Luminescence; ViewLux imaging system
NOTES (numbers refer to sequence above)
1; SH-SY5Y human neuroblastoma cells stably expressing the constitutively secreted GLuc (SH-SY5Y-GLuc-NoTag) cells were seeded in 1,536 well white tissue culture treated plates (Corning, Cat# 7464) in DMEM-high glucose-sodium pyruvate (ThermoFisher Scientific, Cat #10569) supplemented with 10% bovine growth serum (Hyclone), 10 U/ml penicillin (Gibco), 10 ug/ml streptomycin (Gibco), and 20 mM HEPES.
2; Assay plates were incubated for 5 hour at 37C in a humidified incubator containing 5% CO2.
4; Cells were then incubated for 19 hours at 37C, 5% CO2.
5; Thapsigargin was added at 100 nM to deplete ER calcium stores.
6; Cells were incubated for 4 hour (37 °C, 5% CO2)
7; Gaussia luciferase in the medium was measured by adding 1 ul of 0.5x coelenterazine (final concentration 0.07x) prepared in Gaussia Luciferase Glow Assay Buffer (Pierce), without addition of the Cell Lysis Buffer Reagent.
8; Luminescence was measured using a ViewLux CCD imaging system (Perkin Elmer) equipped with clear filters. […] The same controls were also used for the calculation of the Z' factor, a measure of assay quality control, as previously described (Zhang et al., 1999). For the initial validation of activity in the SERCaMP assays, hits from the primary screen were assayed again at 11-concentrations (1.3 nM - 76.6 uM). SH-SY5Y-GLuc-SERCaMP cells were assayed for ER Ca2+ depletion as outlined above.
1. Zhang, J.H., Chung, T.D., and Oldenburg, K.R. (1999). […]
Potency means the concentration at half of the fitted maximal effect.

SMILES	Potency	activity change, negative = inhibition
CCCC(C(=O)OCCN(CC)CC)(c1ccccc1)c1ccccc1	17.8 µM (active)	–
CCOC(=O)c1cnc2c(cnn2CC)c1NN=C(C)C	–	15.1%
Cc1nc2sccn2c(=O)c1CCN1CCC(=C(c2ccc(F)cc2)c2ccc(F)cc2)CC1	inactive	–
c1cc(CN2CCCCC2)cc(OCCCNc2nc3ccccc3s2)c1	–	-19.3%
O=C(O)CN(CCN(CC(=O)O)CC(=O)O)CCN(CC(=O)O)CC(=O)O	–	38.6% [at 38.7 µM]
CCC(=O)c1ccc2c(c1)N(CCCN(C)C)c1ccccc1S2	–	5.06%
COc1cc(C(=O)OCCCN2CCCN(CCCOC(=O)c3cc(OC)c(OC)c(OC)c3)CC2)cc(OC)c1OC	–	46.2%
OC(CCN1CCCCC1)(c1ccccc1)C1CCCCC1 (stereo not given)	inactive	–
CN1C[C@H](C(=O)N[C@]2(C)O[C@@]3(O)[C@@H]4CCCN4C(=O)[C@H](Cc4ccccc4)N3C2=O)C[C@@H]2c3cccc4[nH]cc(c34)C[C@H]21	–	5.39%
CCN(CC)CCCN(c1ccccc1)C1Cc2ccccc2C1	inactive	–
CN(C)CC/C=C1\c2ccccc2COc2ccccc21	–	-0.694%
CN1CCN(C2=Nc3ccccc3Oc3ccc(Cl)cc32)CC1	–	-9.19%
NC(=Nc1ccccc1)Nc1ccccc1	inactive	–
CCCCNc1ccc(C(=O)OCCN(C)C)cc1	inactive	–
CC1=C(C)C(=O)C(CCCCC#CCCCC#CCO)=C(C)C1=O	–	35.1%
C(=C\c1ccccc1)/CN1CCN(C(c2ccccc2)c2ccccc2)CC1	–	-8.7%
CN(C)CC[C@@H](c1ccc(Br)cc1)c1ccccn1	–	11%
CCc1cccc(N(C)C(N)=Nc2cccc3ccccc23)c1	39.8 µM (active)	–
CN(C)C/C=C(/c1ccc(Br)cc1)c1cccnc1	–	42.4%
OCCN1CCN(CCCN2c3ccccc3C=Cc3ccccc32)CC1	–	-15.5%
